Assay results from PubChem BioAssay.
The source made the active and inactive calls. Unless noted, how the calls were made is not given here.

How the values were obtained:
[1] = compound effects on lung adenocarcinoma cell viability – A549, calcein-AM fluorescence, 48 h, basal, profiling panel (AID 1162); details: higher = more signal; further: test concentration not given here
[2] = compound effects on differentiated 3T3-L1 adipocyte viability – cell-based, 3T3-L1 adipocytes, calcein-AM fluorescence, 48 h, basal, profiling panel (AID 1163); details: 3T3-L1 adipocytes viability, higher = more signal; further: test concentration not given here
[3] = compound effects on hepatocellular carcinoma cell viability – HepG2, calcein-AM fluorescence, 48 h, basal, profiling panel (AID 1164); details: higher = more signal; further: test concentration not given here
[4] = compound effects on multiple myeloma cell viability – MM1S, calcein-AM fluorescence, 48 h, basal, profiling panel (AID 1165); details: higher = more signal;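 further: viability of MM1S multiple myeloma cells under basal unstimulated conditions; test concentration not given here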
[5] = calcein-AM signal in unstimulated myeloma cells – cell-based, calcein-AM fluorescence, 48 h, PK04 Diversity Set, profiling panel (AID 1166); details: RPMI8226 myeloma viability, higher = more signal;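 further: cells grown under basal conditions without added stimulus; test concentration not given here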
[6] = JC-1 mitochondrial signal, unstimulated HepG2 cells – cell-based, JC-1 fluorescence, 24 h, 100 nL compound, profiling panel (AID 1167); details: HepG2 mitochondrial potential, higher = more signal; further: test concentration not given here
[7] = JC-1 mitochondrial signal, unstimulated adipocytes – cell-based, JC-1 fluorescence, 3T3-L1 adipocytes, 24 h, 100 nL compound, profiling panel (AID 1168); details: JC-1 mitochondrial fluorescence, higher = more signal, called active from +8 up or from −8 down; further: test concentration not given here
[8] = JC-1 mitochondrial signal, unstimulated myeloma cells – cell-based, JC-1 fluorescence, RPMI8226, 24 h, 100 nL compound, profiling panel (AID 1169); details: JC-1 mitochondrial potential fluorescence, higher = more signal; further: test concentration not given here
[9] = JC-1 mitochondrial signal, unstimulated MM1S myeloma – cell-based, JC-1 fluorescence, 24 h, 100 nL compound, profiling panel (AID 1170); details: MM1S mitochondrial potential, higher = more signal; further: test concentration not given here
[10] = resazurin metabolic signal in A549 cells – cell-based, resazurin fluorescence, 24 h, PK04 Diversity Set, profiling panel (AID 1171); details: A549 viability, higher = more signal, called active from +8 up or from −8 down; further: test concentration not given here
[11] = resazurin metabolic signal in HepG2 cells – cell-based, resazurin fluorescence, 24 h, PK04 Diversity Set, profiling panel (AID 1172); details: HepG2 viability, higher = more signal; further: test concentration not given here
[12] = budding yeast growth changes without added modifier – OD600, strain BY4716, 24 h, basal condition, primary screen (AID 1173); details: S. cerevisiae BY4716 growth, OD600, 24 h; higher = more signal, called active from +8 up or from −8 down
[13] = viability profiling in MM1S myeloma cells – cell-based, resazurin fluorescence, basal, 24 h, PK04 Diversity Set, profiling panel (AID 1174); details: higher = more signal, called active from +8 up or from −8 down; further: test concentration not given here
[14] = target: Dihydroorotate dehydrogenase (quinone), mitochondrial (Plasmodium falciparum (isolate 3D7)) (UniProt Q08210); experiment: inhibition of P. falciparum DHODH – biochemical, C-terminal His tag, absorbance 600 nm, primary screen (AID 1175); details: PfDHODH enzyme, DCIP absorbance 600 nm; higher = more signal, called active from +8 up or from −8 down;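 further: recombinant parasite enzyme with a five histidine tag at its C terminus; test concentration not given here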
Dihydroorotate dehydrogenase (quinone), mitochondrial (Plasmodium falciparum (isolate 3D7)), sequence (Q08210 whole entry, looked up): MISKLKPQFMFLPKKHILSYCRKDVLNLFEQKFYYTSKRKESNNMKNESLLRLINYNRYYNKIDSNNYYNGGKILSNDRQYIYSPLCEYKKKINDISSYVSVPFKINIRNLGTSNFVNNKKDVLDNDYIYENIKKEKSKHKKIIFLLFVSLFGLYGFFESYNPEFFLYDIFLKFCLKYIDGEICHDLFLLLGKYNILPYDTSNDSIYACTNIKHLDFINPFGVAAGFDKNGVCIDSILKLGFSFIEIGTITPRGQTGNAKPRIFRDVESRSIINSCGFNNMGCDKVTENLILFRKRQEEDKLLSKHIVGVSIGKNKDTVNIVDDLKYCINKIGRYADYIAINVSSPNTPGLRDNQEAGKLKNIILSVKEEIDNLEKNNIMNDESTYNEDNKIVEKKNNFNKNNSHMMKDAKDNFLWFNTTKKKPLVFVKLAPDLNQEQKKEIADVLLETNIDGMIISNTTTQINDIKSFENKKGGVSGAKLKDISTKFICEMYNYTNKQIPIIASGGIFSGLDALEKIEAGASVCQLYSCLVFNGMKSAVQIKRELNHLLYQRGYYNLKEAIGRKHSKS

[15] = inhibition of PAO1 biofilm formation – strain PAO1, LB-PBS medium, absorbance 600 nm, primary screen (AID 1176); further: test concentration not given here; details: P. aeruginosa PAO1 growth/biofilm, A600, 12 h; higher = more signal
[16] = growth modulation of vineyard yeast isolate – strain RM11-1a, OD600, basal, 24 h, primary screen (AID 1177);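 further: cultures grown under basal conditions with no added stressor; test concentration not given here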; details: S. cerevisiae RM11-1a growth, OD600, 24 h; higher = more signal, called active from +8 up or from −8 down
[17] = growth of efflux-deficient E. coli DRC39 – strain DRC39, OD650, 24 h, E. coli filamentation inducers, primary screen (AID 1178);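 further: growth measured as culture turbidity by optical density at 650 nm; test concentration not given here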; details: E. coli DRC39 acrAB, higher = more signal, called active from +8 up or from −8 down
[18] = growth of efflux-deficient E. coli DRC39 – strain DRC39, OD650, 48 h, E. coli filamentation inducers, primary screen (AID 1179);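 further: screen aims at cell division blockers that make cells filament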; details: E. coli DRC39 delta-acrAB growth, higher = more signal, called active from +8 up or from −8 down
[19] = viability profiling in RPMI8226 myeloma cells – cell-based, resazurin fluorescence, basal, 24 h, PK04 Diversity Set, profiling panel (AID 1180); details: higher = more signal;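 further: RPMI8826 multiple myeloma cell line at 5000 cells per well; test concentration not given here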
[20] = target: E3 ubiquitin-protein ligase XIAP (Homo sapiens) (UniProt P98170); experiment: small molecules binding XIAP protein – biophysical, small-molecule microarray, fluorescence 635 nm, primary screen (AID 1181); details: higher = more signal;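 further: score merges 667 nm emission and signal to noise over triplicate slides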
E3 ubiquitin-protein ligase XIAP (Homo sapiens), sequence (P98170 whole entry, looked up): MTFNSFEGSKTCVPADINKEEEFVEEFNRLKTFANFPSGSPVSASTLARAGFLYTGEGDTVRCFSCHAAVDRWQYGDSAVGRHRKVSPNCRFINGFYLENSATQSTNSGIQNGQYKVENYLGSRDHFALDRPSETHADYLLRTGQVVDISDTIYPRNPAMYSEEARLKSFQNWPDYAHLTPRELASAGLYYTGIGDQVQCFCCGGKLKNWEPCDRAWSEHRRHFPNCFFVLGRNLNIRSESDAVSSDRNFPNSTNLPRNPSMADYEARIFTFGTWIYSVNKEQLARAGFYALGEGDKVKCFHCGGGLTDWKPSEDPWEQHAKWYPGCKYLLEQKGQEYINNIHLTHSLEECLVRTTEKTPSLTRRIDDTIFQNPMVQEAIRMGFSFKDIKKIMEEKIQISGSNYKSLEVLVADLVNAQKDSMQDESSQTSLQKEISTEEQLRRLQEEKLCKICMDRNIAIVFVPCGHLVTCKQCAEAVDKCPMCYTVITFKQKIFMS

CC(=O)NCCCC[C@@H]1NC(=O)[C@H]2C[C@@H](C(=O)NCCCCCC[N+](C)(C)C)[C@@H](c3ccc(O)cc3)N2C1=O
z-score [1]: -0.74
z-score [2]: 0.234
z-score [3]: -1.22
z-score [4]: -0.0244
z-score [5]: 0.512
z-score [6]: -0.896
z-score [7]: 0.217 (inactive)
z-score [8]: 0.0883
z-score [9]: -0.251
z-score [10]: 0.615 (inactive)
z-score [11]: 0.387
z-score [12]: -0.0177 (inactive)
z-score [13]: 0.319 (inactive)
composite z-score [14]: -1.03 (inactive)
z-score [15]: 0.519 (inactive)
z-score [16]: -0.533 (inactive)
z-score [17]: -0.04 (inactive)
z-score [18]: -0.63 (inactive)
z-score [19]: -0.0771
composite z-score [20]: -0.0062

NCCCC[C@@H]1NC(=O)[C@H]2C[C@@H](C(=O)NCc3ccc(F)cc3)[C@@H](c3ccc(O)cc3)N2C1=O
z-score [1]: -0.494
z-score [2]: -0.0841
z-score [3]: -0.666
z-score [4]: -0.206
z-score [5]: 0.307
z-score [6]: -1.64
z-score [7]: -0.4 (inactive)
z-score [8]: 0.667
z-score [9]: 0.0192
z-score [10]: -0.537 (inactive)
z-score [11]: 0.175
z-score [12]: 1.15 (inactive)
z-score [13]: 0.247 (inactive)
composite z-score [14]: -0.17 (inactive)
z-score [15]: 0.174 (inactive)
z-score [16]: 1.02 (inactive)
z-score [17]: 0.207 (inactive)
z-score [18]: -0.277 (inactive)
z-score [19]: 0.191
composite z-score [20]: 0.226

CCOC(=O)C[C@H]1[C@H](OC(=O)c2ccc(-c3ccccc3)cc2)[C@@H](NC(=O)c2ccc3ccccc3c2)c2cc(OCCCO)ccc2N1C(=O)c1ccccc1
z-score [1]: -0.9
z-score [2]: 0.237
z-score [3]: -0.307
z-score [4]: -0.438
z-score [5]: -0.322
z-score [6]: 0.762
z-score [7]: -0.0421 (inactive)
z-score [8]: 0.483
z-score [9]: -0.108
z-score [10]: 0.231 (inactive)
z-score [11]: -0.491
z-score [12]: 1.31 (inactive)
z-score [13]: -0.483 (inactive)
composite z-score [14]: 0.622 (inactive)
z-score [15]: 0.055 (inactive)
z-score [16]: 1.13 (inactive)
z-score [17]: -0.0319 (inactive)
z-score [18]: -0.0532 (inactive)
z-score [19]: -0.221
composite z-score [20]: 0.0454

O=C1OCCC=C[C@H]2OC34C=CCN(c5ccc(Cl)cc5)C(=O)[C@H]3N(CCO)C(=O)[C@@H]4C12 (stereo not given in full)
z-score [1]: -0.384
z-score [2]: 0.0844
z-score [3]: 0.0509
z-score [4]: 0.739
z-score [5]: -0.165
z-score [6]: -0.28
z-score [7]: 0.296 (inactive)
z-score [8]: 0.0137
z-score [9]: 1.29
z-score [10]: 0.519 (inactive)
z-score [11]: 0.545
z-score [12]: 0.204 (inactive)
z-score [13]: 0.221 (inactive)
composite z-score [14]: -1.45 (inactive)
z-score [15]: -0.317 (inactive)
z-score [16]: 0.132 (inactive)
z-score [17]: -0.947 (inactive)
z-score [18]: -1.04 (inactive)
z-score [19]: -0.202
composite z-score [20]: -0.31

CCCCNC(=O)c1ccc(C#C[Si](C)(C)C)c(OC(C)=O)c1
z-score [1]: -0.507
z-score [2]: 0.477
z-score [3]: -0.484
z-score [4]: 0.131
z-score [5]: -1.13
z-score [6]: -1.12
z-score [7]: -0.538 (inactive)
z-score [8]: -0.215
z-score [9]: -0.601
z-score [10]: -0.389 (inactive)
z-score [11]: -0.0319
z-score [12]: -1.09 (inactive)
z-score [13]: -0.757 (inactive)
composite z-score [14]: -1.4 (inactive)
z-score [15]: -1.44 (inactive)
z-score [16]: 0.846 (inactive)
z-score [17]: 1.17 (inactive)
z-score [18]: -0.925 (inactive)
z-score [19]: 0.0873
composite z-score [20]: -0.326
